Data from PubChem BioAssay (NCI).
About 83,000 compounds went through this panel and 20% of them were active in at least one assay; those are over-represented in the sample as a whole.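 Assay: single dose, 48 h. Readout: percent growth (0 = no net growth; negative = cell death). Active: <10.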 Calls of active or inactive are those of the source.

system: U251 CNS; experiment: NCI-60 one-dose screen, 48 h (100 = growth as untreated, 0 = no growth, -100 = all killed); settings: 10 µM unless noted
Protocol: Growth inhibition of the U251 human tumor cell line is measured as a screen for anti-cancer activity. Cells are grown in 96 well plates and exposed to the test compound for 48 hours. Compounds are tested at a single concentration, which is 10^-5 M for most compounds. The reported endpoint is percent growth (GI% or GIPRCNT), where numbers from 0 - 100% represent growth inhibition, and numbers from -100% - 0 represent cell death. For example, a value of 40 represents 60% growth inhibition. A value of 0 means no net growth occurred over the course of the experiment. A value of -40 indicates 40% of cells at the beginning of the experiment died by the end of the experiment. A value of -100 means all cells are dead at the end of the experiment.
NCI-60 Human Tumor Cell Lines Screen was performed using the standard one-dose NCI protocol, which is described in more detail at https://dtp.cancer.gov/discovery_development/nci-60/default.htm.
Compounds with GIPRCNT values below 10 were considered active. Activity score was based on GIPRCNT using the following formula: […]
Score is 0 for GIPRCNT values of 100 or above, 50 for GIPRCNT values of 0, and 100 for GIPRCNT values of -100.

| Compound | growth |
| --- | --- |
| CCOc1ccc(NC(=O)c2ccccc2-c2ccccc2C(=O)O)cc1 | 112% (inactive) |
| CC(CNc1nc(Nc2ccc(Cl)c(Cl)c2)nc(C(Cl)(Cl)Cl)n1)N(C)C (stereo not given) | -82.6% (active) |
| O=C1C(=O)c2ccccc2C(O)=C1CCCc1ccc(C2CCCCC2)cc1 | 45.4% (inactive) |
| C=C(C)[C@@H]1CC[C@]2(c3nnc(-c4ccncc4)o3)CC[C@]3(C)[C@H](CC[C@@H]4[C@@]5(C)CCC(=O)NC(C)(C)[C@@H]5CC[C@]43C)[C@@H]12 | 96% (inactive) |
| COc1ccc(C2c3ccccc3NC(=O)N2C2CCN(C)CC2)c(OC)c1 (stereo not given) | 100% (inactive) |
| COc1ccc2c3c(c4ccccc4cc13)C(=O)N(CCN(C)CCN)C2=O | -86.3% (active) |
| CC1(C)CC[C@]2(CO)CC[C@]3(C)C(=CC[C@@H]4[C@@]5(C)CC[C@H](NCO)C(C)(C)[C@@H]5CC[C@]43C)[C@@H]2C1 | -79.4% (active) |
| Fc1ccc2nc(-c3cc(-c4ccc5c(c4)OCO5)n[nH]3)[nH]c2c1 | 41.1% (inactive) |
| COc1cc2c(cc1-c1c(C)noc1C)ncc1nc(C3CC3)n([C@H](C)COC(F)F)c12 | 52.8% (inactive) |
| C[C@H]1OC(=O)/C=C/[C@@H](O)[C@@H](O)CCCCCCCC[C@@H]1O | 90.2% (inactive) |
| CCCCC[C@H]1C/C=C2/C(=O)C(Cl)=C[C@@H]2C/C=C\CCCC(=O)O1 | -91.7% (active) |
| Cc1cc(N2CCN(C)CC2)nc(N(CCNc2ccnc3cc(Cl)ccc23)Cc2ccco2)n1 | 39.3% (inactive) |
| COc1ccc2nc(-c3c(-c4ccccc4)nc4ncccn34)[nH]c2c1 | 99.5% (inactive) |
| O=C(NO)c1ccc(Cn2c(=O)n(CCc3ccc(O)cc3)c(=O)c3ccccc32)cc1 | 8.31% (active) |
| O=C(NC1=CC(=O)c2ccccc2C1=O)c1ccccc1 | 21.1% (inactive) |
| COc1ccc(-c2nc(SCC(=O)Nc3ccc(C(C)=O)cc3)[nH]c(=O)c2C#N)cc1 | 89.4% (inactive) |
| COC1=C(Br)C(=O)C(OC)=C(Br)C1=O | 104% (inactive) |
| Cc1ccc2c(c1)c1nc3cc(C)c(C)cc3nc1n2CCN(C)C | 23.7% (inactive) |
| COC(=O)[C@]12CC[C@@H](C)[C@H](C)[C@@H]1C1=CC[C@@H]3[C@@]4(C)C[C@@H](OC(C)=O)[C@H](O)[C@@](C)(CO)[C@@H]4[C@H](O)C[C@@]3(C)[C@]1(C)CC2 | -84.1% (active) |
| O=C1c2cc3c(cc2-c2c1c1ccc(Cl)cc1c(=O)n2C[C@H](O)[C@@H](O)[C@H](O)CO)OCO3 | -26.9% (active) |

| Compound | growth |
| --- | --- |
| COc1cc(/C=C2\C(=O)N(CC(O)COc3cc(O)c4c(=O)cc(-c5ccccc5)oc4c3)c3ccccc32)cc(OC)c1O (stereo not given) | 91.6% (inactive) |
| COc1ccc2c(c1)c(-c1nc(-c3c[nH]c4ncccc34)cs1)cn2C | 75.3% (inactive) |
| C#CCn1c(C)cc(C)c(C#N)c1=O | 100% (inactive) |
| CCc1ccccc1NC(=O)c1sc2nc3c(cc2c1N)CCCC3 | 27.8% (inactive) |
| COc1cccc(-c2nn(-c3ccccc3)cc2-c2ccnc(NCCNS(=O)(=O)c3ccccc3)c2)c1 | 34.8% (inactive) |
| C[C@@H](Oc1ccc(C(=O)NS(=O)(=O)C(C)(C)C)cc1C(F)(F)F)c1ccc(Oc2ccccc2)cn1 | 25.6% (inactive) |
| COc1cnc2c(c1)C(=O)c1c-2n(CCCNC(C)C)c(=O)c2cc([N+](=O)[O-])ccc12 | -80.6% (active) |
| COc1ccc2nc(-c3cc(-c4cc(OC)c(OC)c(OC)c4)n[nH]3)[nH]c2c1 | 39.3% (inactive) |
| O=C(CCCCCn1c2ccccc2c2c3c(c4c5ccccc5[nH]c4c21)C(=O)N(O)C3=O)N1CCOCC1 | 33.9% (inactive) |
| c1ccc(CN2C(c3ccccc3)=Nc3ccccc3C2c2c[nH]c3ccccc23)cc1 (stereo not given) | 35.7% (inactive) |
| O=S(=O)(NCCNc1cc(-c2cn(-c3ccccc3)nc2-c2cccc(O)c2)ccn1)c1ccc(Cl)cc1 | 22.1% (inactive) |
| COc1cc2c3c(c4c5ccccc5[nH]c4c2c(OC)c1OC)C(=O)N(O)C3=O | 28% (inactive) |
| O=[N+]([O-])c1ccc(/C=N\Nc2ccccc2)cc1 | 72% (inactive) |
| CCC(c1ccc(OC)cc1)C(CC)c1ccc(O)c(CN2CCCCC2)c1 (stereo not given) | 72.8% (inactive) |
| COc1cc2c(cc1-c1c(C)noc1C)ncc1nc(C3CCC(F)(F)CC3)n([C@@H](C)COC(F)F)c12 | 50.5% (inactive) |
| CC1(C)c2ccccc2C(=O)C1(Br)Cc1ccccc1 (stereo not given) | 91% (inactive) |
| Cc1ccc(/C=C(\C#N)c2cc3ccccc3n2C)cc1 | 30.9% (inactive) |
| Cc1ccsc1-c1ccc2c(c1)COC2(CCCN(C)C)c1ccc(F)cc1 (stereo not given) | 21% (inactive) |
| Nc1ccc(Br)cn1 | 108% (inactive) |
| C/C(=N\Nc1cc(C)c2cc(C)ccc2n1)c1ccccn1 | -100% (active) |
